Screening results from PubChem BioAssay.
Compounds with a hit are over-represented: about 3.7% of the library has one in this group of screens.
TMEM16A inh: blocks the mouse calcium-activated chloride channel TMEM16A. Q8BHY3. AID 588511. normalized B-score (activity score, 25-100; higher = stronger inhibition) at 10 µM. actives 1.2% (n = 310,000). HEK293 TMEM16A/YFP iodide influx fluorescence, ionomycin;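 active = ratio plate-corrected score three or more library SD toward inhibition, starting fluorescence score within five deviations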;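 also: score derived from kinetic fluorescence span divided by baseline fluorescence per well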
CHT PAM: allosterically activates the human high affinity choline transporter. Q9GZV3. CHT-expressing cells, membrane potential dye, choline EC20; stronger effect = higher value; LV-AA mutant CHT in HEK293 cells. B-score at 10 µM. actives 0.49% (n = 310,000);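 active = initial fluorescence not abnormally high and integrated response B-score, plate-corrected, over 3 SD above library mean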
CHT block: inhibits the human high affinity choline transporter | CHT-expressing cells, membrane potential dye, choline response; stronger effect = lower value | B-score at 10 µM | actives 0.86% (n = 310,000) | AID 488975;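 active = B-score over 3 SD under the library average, and starting fluorescence ratio not unusually high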;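 also: choline stimulus applied at its EC90 after an EC20 pre-addition; B-score computed on integrated fluorescence ratio after choline addition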
TMEM16A act: mouse TMEM16A channel activation, primary screen; B-score at 10 µM; HEK293 TMEM16A/YFP-H148Q/I152L, iodide quench fluorescence; stronger effect = lower value; AID 623877; Q8BHY3; actives 0.3% (n = 340,000);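 active = fluorescence-ratio B-score plate-corrected deviation score at least 3 library SD below zero, with starting fluorescence score within 5 deviations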;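 also: channel opened by trigger with iodide after compound preincubation; score built on the fluorescence ratio of max minus min over baseline; more negative score means more quench and so TMEM16A activation or potentiation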
GPR7 antag: blocks human GPR7 receptor signaling; GPR7-expressing cells, fluorescence antagonist assay; AID 1861; P48145; inhibition, % at 4.4 µM; actives 1.1% (n = 290,000); in the data active = inhibition above about 16%, passing the limit was not always enough;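 also: cells stimulated with the agonist NPW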
Target sequence (P48145 whole entry, looked up): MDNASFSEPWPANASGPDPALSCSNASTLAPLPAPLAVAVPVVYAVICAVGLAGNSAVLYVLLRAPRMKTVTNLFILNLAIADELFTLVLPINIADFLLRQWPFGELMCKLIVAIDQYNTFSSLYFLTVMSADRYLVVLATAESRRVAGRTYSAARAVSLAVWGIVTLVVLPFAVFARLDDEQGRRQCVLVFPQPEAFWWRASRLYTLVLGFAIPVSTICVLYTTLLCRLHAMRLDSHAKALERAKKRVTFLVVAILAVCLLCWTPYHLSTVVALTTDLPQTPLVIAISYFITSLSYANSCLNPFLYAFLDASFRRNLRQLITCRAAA
Kir21 inh: inhibitors of mouse Kir2.1 inward-rectifier potassium channel | P35561 | HEK293-Kir2.1, FluxOR thallium flux fluorescence; stronger effect = lower value | B-score at 10 µM | actives 0.85% (n = 310,000) | AID 1672;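 active = fluorescence ratio B-score at or below minus 3 SD of library scores, with starting-brightness B-score within 2 SD, cut at about -4.2 in these data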;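 also: channel flux triggered by added potassium and thallium sulfate stimulus; B-score of peak minus minimum fluorescence over baseline after thallium stimulus; more negative B-score means stronger Kir2.1 block with less thallium influx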
GPR7 antag conf: confirmation of human GPR7 antagonists. shares compounds with GPR7 antag. GPR7-expressing cells, calcium fluorescence antagonist mode. inhibition, % at 4.4 µM. actives 52% (n = 2,400). AID 1952; in the data active = inhibition above about 24%;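 also: stimulated with the GPR7 agonist NPW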
MCHR1 antag: MCHR1 (human) antagonism in GPR7 counter-screen; shares compounds with GPR7 antag; MCHR1-expressing cells, fluorescence antagonist assay; inhibition, % at 4.4 µM; actives 62% (n = 2,400); AID 2148; in the data active = inhibition above about 22%
A number is an active result; - = inactive; . = no result given.

SMILES	TMEM16A inh	CHT PAM	CHT block	TMEM16A act	GPR7 antag	Kir21 inh	GPR7 antag conf	MCHR1 antag
CC(C)Oc1ccc(S(=O)(=O)N2CCOCC2)cc1NC(=O)C1=NN(c2ccccc2)C(=O)CC1	.	.	.	-	.	.	.	.
CC(=O)Nc1ccc(C(=O)OCCC(C)C)cc1	-	-	-	-	25	-	-	-
CCN(c1ccccc1)S(=O)(=O)c1ccc(NC(=O)c2nc(S(C)(=O)=O)ncc2Cl)cc1	-	-	-	-7.62	97.5	-	97.4	101.6
COc1ccc(OC)c(NC(=O)c2cccc(NC(=O)c3ccccc3C(=O)O)c2)c1	-	-	-	-	-	-	.	.
COc1cc(/C=C2/SC(=Nc3ccc(O)cc3)NC2=O)ccc1O	-	-	-	-	-	-	.	.
CCC(c1nnnn1Cc1ccco1)N1CCN(c2cc(Cl)ccc2C)CC1 (stereo not given)	-	-	-	-	23	-	30	52
Cc1ccccc1CN1C[C@@H]2C[C@@H](c3cn[nH]c3-c3ccc(F)cc3)N3CCC[C@@]23C1=O	-	-	-	-	.	-	.	-
Cc1cccc(CS(=O)(=O)c2ncc(Cl)c(C(=O)Nc3c(C)cccc3C)n2)c1	-	-	-	-	51	-12	58	97
Cc1ccc2nc(N(CCCN(C)C)C(=O)c3ccc(S(=O)(=O)N4CCc5ccccc5C4)cc3)sc2c1	-	-	-	-5.3	32	-	44	33
CCC(C)(c1nnnn1-c1c(C)cccc1C)N(N=O)c1ccccc1Cl (stereo not given)	-	-	-	-	-	.	.	.
COC(=O)c1cc(C)ccc1/C=C1/Cc2c(C)cc(C)cc2C1=O	.	.	.	-	.	.	.	.
COc1ccc(OCc2cc(C(=O)N(C)Cc3cc(C)no3)no2)c(Cl)c1	-	-	-	-	-	-	.	.
O=C(Nc1cccc(N=Cc2cc(Br)cc(Br)c2O)c1)c1ccco1	-	-	-	-	-	-	.	.
COc1cc(/C=C(\C#N)C(=O)Nc2ccc(C(=O)O)cc2)ccc1OC(=O)c1cccc(F)c1	-	-	-	-	30.6	-	33.8	-
COC(=O)C(C)(C)ONC(=O)Nc1ccccc1Cl	-	-	-	-	-	-	.	.
CCOC(=O)C1(CCCc2ccccc2)CCN(C(=O)Cn2nc(C)nc2C)CC1	-	-	-	-	-	-	.	.
C[C@H]1CN=C(Nc2ccccc2)N1CC1CCC1	-	-	-	-	-	-	.	.
O=S(=O)(NCc1ccccc1)c1ccc(Br)s1	-	-	-	-	-	-	.	.
C=CCOc1ccc(CN(C)CC(=O)Nc2ccc3c(c2)CCC3)cc1	-	-	-	-	24	-	-	33
COc1cccc(/C=C/C(=O)OCC(=O)Nc2nnc(-c3ccccc3)o2)c1	-	-	-	-	.	-	.	.
CN(CC(=O)Nc1ccc(Cl)c(C(F)(F)F)c1)C(=O)Cc1ccsc1	-	-	-	-	.	-	.	.
O=S(=O)(Nc1cccc(-c2cn3c(n2)SCC3)c1)c1ccc(F)cc1F	-	-	-	-	25	-	-	-
CN(Cc1ccco1)S(=O)(=O)c1csc(C(N)=O)c1	-	-	-	-	-	-	.	.
Cc1ccc(NC2CCCN(C(=O)c3ccc4[nH]ccc4c3)C2)cc1C (stereo not given)	-	-	-	-	-	-	.	.
Cc1ccc(NS(=O)(=O)c2ccc(C(=O)NCc3ccccn3)cc2)cc1	-	-	-	-	30	-	44	33
SMILES	TMEM16A inh	CHT PAM	CHT block	TMEM16A act	GPR7 antag	Kir21 inh	GPR7 antag conf	MCHR1 antag
CN(C)c1ccc(-c2nn3c(-c4ccccc4Cl)nnc3s2)cc1	-	-	-	-	24.8	-	32.7	75.5
C[C@H](CO)N1C[C@H](C)[C@@H](CN(C)C(=O)NC2CCCCC2)Oc2ccc(NC(=O)C3CC3)cc2C1=O	.	.	.	-	.	.	.	.
COc1cc(/C=C2\SC(=O)N(c3ccc(Cl)cc3)C2=O)cc([N+](=O)[O-])c1O	.	.	.	-	-	.	.	.
O=C(Nc1ccccc1)Nc1cccc2ccccc12	-	-	-	-	36.9	-	-	22.0
COc1ccc(Br)c(C(=O)NC2CCCC2)c1	-	-	-	-	22	-	-	-
Cc1ccc(N(C(=O)c2csnn2)C(C(=O)NC2CCCC2)c2ccncc2)c(C)c1 (stereo not given)	-	-	-	-	40.6	-	-	-
CCOc1ccc(C(CC(=O)O)NC(=O)c2cccs2)cc1OC (stereo not given)	-	-	-	-	-	-	.	.
Cc1ccccc1CN(c1ccc(C(=O)N2CCc3ccccc3C2)cc1)S(C)(=O)=O	-	-	-	-	28	-	52	58
O=c1c2c(-c3ccccc3)csc2ncn1/N=C/c1ccc(O)c([N+](=O)[O-])c1	-	-	-	-	-	-	.	.
COc1cc(OC)cc(C(=O)Nc2cccc3c2CCCC3)c1	-	-	-	-	32	-	-	-
COc1ccc(CNC(=O)CSc2nnc(C)c(=O)[nH]2)cc1	-	-	-	-	25.3	-	-	-
Cc1ccc(NCC(O)C(O)C(O)CO)cc1C (stereo not given)	-	-	-	-	-	-	.	.
COC(=O)c1ccc(-c2ccc(/C=N/NC(=O)CC3(C)OCCCO3)o2)cc1	-	-	-	-	23.9	-	-	-
O=C(c1ccc2c(c1)OCO2)N(Cc1ccco1)C1(C(=O)NC2CCCCC2)CCCCC1	-	-	-	-	41	-	40	42
Cc1ccc(S(=O)(=O)NCc2ccc(C(=O)N3CCN(c4ccc([N+](=O)[O-])cc4)CC3)cc2)cc1	-	-	-	-	41	-	26	67
Cc1ccc(N(C)S(=O)(=O)c2ccc(-c3cnc(C4CC4)o3)cc2)cc1	-	6.4	-	-	37	-	-	37
O=C1C2CC=CCC2C(=O)N1c1ccc(NCCc2ccc(O)cc2)c([N+](=O)[O-])c1 (stereo not given)	25	-	-	-	30.8	-	28.3	55.3
CCCN1CCN(C(=O)c2oc3ccccc3c2NC(=O)C2CC2)CC1	-	-	-	-	-	-	.	.
O=C(c1cnccn1)N(Cc1ccco1)C1(C(=O)NC2CCCCC2)CCCCC1	-	-	-	-	31	-	-	-
CSc1ccccc1OCc1cc(C(=O)N(C)Cc2ccncn2)no1	-	-	-	-	-	-	.	.
